Bioassay records from PubChem BioAssay.
DUSP3 inh: DUSP3 (human) phosphatase inhibition; P51452; recombinant VHR phosphatase, pNPP absorbance; inhibition, % at 13.3 µM; 0.52% of 290,000 active; in the data active = inhibition above about 50%
Target sequence (P51452 whole entry, looked up): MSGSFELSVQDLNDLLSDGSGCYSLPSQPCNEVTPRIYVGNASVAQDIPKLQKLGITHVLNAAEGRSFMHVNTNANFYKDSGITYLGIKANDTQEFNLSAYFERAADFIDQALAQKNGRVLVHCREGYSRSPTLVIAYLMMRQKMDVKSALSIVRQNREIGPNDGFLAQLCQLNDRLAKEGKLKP
Mtb FBA inh: inhibits M. tuberculosis FBA enzyme | inhibition, % at 1 µM | P9WQA3 | 2.3% of 360,000 active | purified M. tuberculosis FBA, fluorescence read-out;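 note: 0% = vehicle and 100% = reference inhibitor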
Target sequence (P9WQA3 whole entry, looked up): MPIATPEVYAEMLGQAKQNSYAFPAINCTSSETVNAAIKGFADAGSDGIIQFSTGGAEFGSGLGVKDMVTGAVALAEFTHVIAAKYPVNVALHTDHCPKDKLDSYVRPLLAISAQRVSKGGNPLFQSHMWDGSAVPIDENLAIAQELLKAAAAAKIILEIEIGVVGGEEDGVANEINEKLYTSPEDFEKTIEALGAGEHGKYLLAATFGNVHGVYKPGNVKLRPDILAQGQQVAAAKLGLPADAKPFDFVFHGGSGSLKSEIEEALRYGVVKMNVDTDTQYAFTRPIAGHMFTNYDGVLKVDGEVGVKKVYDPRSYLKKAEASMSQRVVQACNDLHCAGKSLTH
Mtb bLac sens: beta-lactam sensitization of Mtb H37Rv; AID 434955; inhibition, % at 25 µM; 0.27% of 330,000 active; M. tuberculosis H37Rv growth with meropenem, percent inhibition; call rule not given here;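 note: growth measured after seven days incubation then overnight dye step; 0% = bacteria only wells and 100% = bacteria with antibiotic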
GDH-TPI counter-1: GDH-TPI coupled enzyme inhibition counter-screen; GDH-TPI coupled enzyme counterscreen, NADH absorbance; inhibition, % at 4.8 µM; 1.2% of 360,000 active; AID 588335; in the data active = inhibition above about 30%;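 note: 0% = DMSO wells and 100% = wells lacking the enzyme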
Mtb hypoxia inh: reduces hypoxia-regulated biosensor signal in M. tuberculosis; 0.1% of 300,000 active; M. tuberculosis hypoxia-regulated fluorescent reporter, fluorescence; fluorescence inhibition, % (no concentration beside the values); AID 1159583; in the data active = fluorescence inhibition mostly above about 23%, no sharp cut-off; inactive = mostly below about 17%
Mtb FBA confirm: confirmation of M. tuberculosis fructose-bisphosphate aldolase inhibitors; AID 651616; shares compounds with Mtb FBA inh; 78% of 5,600 active; inhibition, % at 1 µM; purified M. tuberculosis FBA, fluorescence read-out;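 note: 0% = vehicle wells and 100% = reference inhibitor wells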
GDH-TPI counter-2: counter-screen for M. tuberculosis FBA inhibitors: GDH-TPI coupled enzyme inhibition. shares compounds with Mtb FBA inh. GDH-TPI coupled enzyme counterscreen, fluorescence. inhibition, % at 1 µM. 81% of 5,600 active. AID 652141; in the data active = inhibition above about 10%
Active calls of the source: *. Shown are actives, neighbours in structure and some others; about 3.6% of the full set was active somewhere. Cut-off read from the data, not from the text of the source, unless noted: active = inhibition above about 27%; inactive = the rest.

Results for COc1cccc(/C=C2\SC(=O)N(CC(=O)NCCCn3ccnc3)C2=O)c1 ?
DUSP3 inh: -2.2; Mtb FBA inh: 4.7; Mtb bLac sens: 0.1; GDH-TPI counter-1: 24.2; Mtb hypoxia inh: -0.3

How did O=C(OCC(=O)N(CCc1ccccc1)Cc1ccccc1)c1ccccc1NCCO do in these assays?
DUSP3 inh: -9.1; Mtb FBA inh: 66.3*; Mtb bLac sens: 3.6; GDH-TPI counter-1: -8.2; Mtb hypoxia inh: 3.7; Mtb FBA confirm: 164.2*; GDH-TPI counter-2: 105.8*

How did Nc1ccc2c(c1)[nH]c(=O)c1cc(N)ccc12 do in these assays?
Mtb FBA inh: 32.4*; GDH-TPI counter-1: 0.0; Mtb FBA confirm: 23.5; GDH-TPI counter-2: 18.2*

Results for CC(O)C(C(=O)N1CCNCC1)n1cc(CCCCN)nn1 (stereo not given) ?
Mtb hypoxia inh: 4.5

What do the screens show for `CC(=NNc1nc(C)cc(=O)[nH]1)C1CC1`?
Mtb hypoxia inh: -0.6

How did CC1(C)Cc2nc3oc4c(NCc5ccccc5)ncnc4c3cc2CO1 do in these assays?
DUSP3 inh: -20.3; Mtb FBA inh: 60.1*; Mtb bLac sens: -2.5; GDH-TPI counter-1: -5.3; Mtb hypoxia inh: 5.9; Mtb FBA confirm: 46.8*; GDH-TPI counter-2: 44.4*

What do the screens show for `COc1cc(C=CC(=O)NCc2ccc3c(c2)cc(C)n3C)cc(OC)c1OC`?
Mtb hypoxia inh: -5.7

What do the screens show for `CC1(C(=O)N(CC(=O)NC2CCCC2)Cc2ccccc2)CC(=O)N=C2C=CC=CN21` (stereo not given)?
DUSP3 inh: 35.0; Mtb FBA inh: 109.2*; Mtb bLac sens: 0.9; GDH-TPI counter-1: 6.5; Mtb hypoxia inh: -13.4; Mtb FBA confirm: 139.6*; GDH-TPI counter-2: 108.5*

Results for Cn1c(=O)n(Cc2ccc(F)cc2)c(=O)c2c1nc1n2CCCN1C1CCCCC1 ?
DUSP3 inh: 22.3; Mtb FBA inh: 29.2*; Mtb bLac sens: 99.6; GDH-TPI counter-1: 1.2; Mtb FBA confirm: 153.6*; GDH-TPI counter-2: 147.3*

What do the screens show for `CNc1ccccc1C(=O)OCC(=O)N(CCOC)c1c(N)n(CC(C)C)c(=O)[nH]c1=O`?
Mtb FBA inh: 92.4*; Mtb bLac sens: -4.8; GDH-TPI counter-1: 10.4; Mtb hypoxia inh: -2.0; Mtb FBA confirm: active; GDH-TPI counter-2: active

How did O=C(NN=Cc1ccc(-c2ccc(S(=O)(=O)Nc3ncccn3)cc2)o1)c1cc2ccccc2cc1O do in these assays?
Mtb hypoxia inh: 19.9

How did CC(=NN1CCN(Cc2ccccc2Cl)CC1)c1ccc(F)cc1 do in these assays?
Mtb hypoxia inh: 1.3

Results for CCCCn1c(=O)nc2n(-c3ccccc3C)c3ccccc3cc-2c1=O ?
DUSP3 inh: -1.5; Mtb FBA inh: 60.6*; Mtb bLac sens: 6.9; GDH-TPI counter-1: 7.4; Mtb hypoxia inh: 13.0; Mtb FBA confirm: active; GDH-TPI counter-2: active

What do the screens show for `Cc1ccc(S(=O)(=O)NCC(=O)NN=Cc2ccc(Cl)cc2)cc1`?
Mtb hypoxia inh: 11.1

What do the screens show for `CC(=O)c1ccc(S(=O)(=O)N2CCCC(N(C)CCc3ccccn3)C2)cc1` (stereo not given)?
DUSP3 inh: 6.5; Mtb FBA inh: 75.7*; Mtb bLac sens: -6.5; GDH-TPI counter-1: -0.9; Mtb hypoxia inh: 2.5; Mtb FBA confirm: -2.5; GDH-TPI counter-2: -5.1

What do the screens show for `COc1cc2c3c([nH]c2cc1F)C(=O)NCC3`?
Mtb FBA inh: 102.0*; Mtb bLac sens: -0.8; GDH-TPI counter-1: -3.5; Mtb hypoxia inh: 0.6; Mtb FBA confirm: 70.7*; GDH-TPI counter-2: 45.7*

Results for CCN(CC(=O)Nc1c(F)cccc1F)C(=O)Cc1csc(-c2ccc(OC)c(OC)c2)n1 ?
Mtb FBA inh: 44.5*; Mtb bLac sens: -2.3; GDH-TPI counter-1: -5.9; Mtb hypoxia inh: 14.6; Mtb FBA confirm: 68.3*; GDH-TPI counter-2: 55.7*

How did O=[N+]([O-])c1ccc2sc(SCc3nc4ccccn4c3Br)nc2c1 do in these assays?
DUSP3 inh: 46.3; Mtb bLac sens: 10.0; Mtb hypoxia inh: 13.8

Results for COc1ccc(OC)c(/C=C/C(=O)Nc2cccc(S(=O)(=O)NC3=NCCCCC3)c2)c1 ?
Mtb FBA inh: 19.9; Mtb bLac sens: 4.5; GDH-TPI counter-1: -0.3; Mtb hypoxia inh: -3.6

How did CCN1C(=O)C2C(c3ccc(C)cc3)N3C(=O)N(c4ccc(C)cc4)C(=O)[C@@]3(Cc3ccccc3)C2C1=O (stereo not given in full) do in these assays?
Mtb hypoxia inh: -2.9

How did CCS(=O)(=O)NCCc1csc(-c2ccc(OC)c(OC)c2)n1 do in these assays?
DUSP3 inh: 25.0; Mtb FBA inh: 54.6*; Mtb bLac sens: -2.2; GDH-TPI counter-1: 11.6; Mtb hypoxia inh: -0.9; Mtb FBA confirm: -2.7; GDH-TPI counter-2: -5.0

How did CCCc1cc(NCc2ccccn2)n2c(nc3ccccc32)c1C#N do in these assays?
DUSP3 inh: 18.1; Mtb FBA inh: 49.9*; Mtb bLac sens: 3.2; GDH-TPI counter-1: 4.4; Mtb hypoxia inh: 0.1; Mtb FBA confirm: 86.1*; GDH-TPI counter-2: 68.0*

What do the screens show for `Cc1cc(OC(C)C(=O)NCc2ccncc2)c2c(C)c(C)c(=O)oc2c1` (stereo not given)?
DUSP3 inh: 17.7; Mtb FBA inh: 102.9*; Mtb bLac sens: -6.6; GDH-TPI counter-1: 6.5; Mtb hypoxia inh: 4.5; Mtb FBA confirm: 56.6*; GDH-TPI counter-2: 49.5*

How did CC1(C)CC(NC(=O)c2ccc(F)cc2)CC(C)(C)N1 do in these assays?
Mtb FBA inh: -0.9; GDH-TPI counter-1: -2.2

How did CCn1c(=O)c2cc(C(=O)NCCN3CCOCC3)sc2c2ccccc21 do in these assays?
DUSP3 inh: 4.6; Mtb FBA inh: 74.9*; Mtb bLac sens: -4.8; GDH-TPI counter-1: 25.0; Mtb hypoxia inh: 4.6; Mtb FBA confirm: 198.1*; GDH-TPI counter-2: 161.8*

Results for COC(=O)Cc1nnc(NC(=O)C(C)C)s1 ?
DUSP3 inh: 6.4; Mtb FBA inh: 3.3; Mtb bLac sens: 0.3; GDH-TPI counter-1: -5.5; Mtb hypoxia inh: 9.9

What do the screens show for `O=C(O)COc1ccccc1C=NNC(=O)c1cccc(S(=O)(=O)Nc2cccc(Cl)c2)c1`?
Mtb hypoxia inh: -0.9

Results for Cc1ccc(C2NC(=O)NC3=C2CCc2ccccc23)cc1 (stereo not given) ?
DUSP3 inh: 8.4; Mtb FBA inh: 34.6*; Mtb bLac sens: -4.2; GDH-TPI counter-1: 5.3; Mtb hypoxia inh: 7.0; Mtb FBA confirm: 61.2*; GDH-TPI counter-2: 55.1*

How did CC1CCCC(C)N1C(=O)COc1ccc(C(=O)N/N=C/c2ccc(C(=O)O)cc2)cc1 (stereo not given) do in these assays?
DUSP3 inh: 9.0; Mtb FBA inh: 60.0*; Mtb bLac sens: -0.6; GDH-TPI counter-1: -0.6; Mtb FBA confirm: 119.7*; GDH-TPI counter-2: 96.8*

What do the screens show for `Cc1ccc(NN=C2COC(C)(C)CC2=O)cc1`?
Mtb hypoxia inh: -1.1

Results for CN(C)CCCNc1nc(-c2ccccc2)nc2ccccc12 ?
DUSP3 inh: 9.1; Mtb FBA inh: -2.3; Mtb bLac sens: 0.7; GDH-TPI counter-1: 15.7; Mtb hypoxia inh: -9.7
